# According to PubChem BioAssay (NCATS):
# Results filed as inconclusive are left out. Unmarked numbers belong to inactive results. Activity calls are given as the source filed them. Calls come from the whole dose curve; tested in HEK293 reporter line.
# Assay: qHTS for Inhibitors of the Functional Ribonucleoprotein Complex (vRNP) of Lassa (LASV) Arenavirus: LASV Primary Screen - GLuc reporter signal (AID 1347082); note: nearly all actives have a fitted effect of over 60% in size
# Details: LASV minigenome vRNP, Gaussia luciferase reporter; series mostly up to 57.5 µM; activity change, negative = inhibition: at the top concentration
# % is set by controls: 0 for no effect and ±100 for the full control effect.
row,SMILES,"activity change, negative = inhibition"
1,C=C1C(O)C[C@H]2C(=C)CCC3[C@H](OC(=O)[C@]3(O)CO)[C@@H]12 (stereo not given in full),-3%
2,CC(=O)NCC(=O)N1[C@H]2CC[C@H]1c1cc(Nc3ncc(C(F)(F)F)c(NC4CCC4)n3)ccc12,-23.2%
3,C=C1[C@H]2CC[C@@H]3[C@H]2C(C)(C)CCC[C@]13C,4.51% [at 115 µM]
4,CC(C)CCOC(=O)c1ccccc1,-12% [at 115 µM]
5,O=C(O)[C@H](O)[C@@H](O)C(=O)O,-10.1%
6,Cc1nc(C(N)=O)nc2ccccc12,3.11%
7,C[C@]12CCC(=O)C=C1[C@@H]1CC1[C@H]1[C@H]3[C@@H]4C[C@H]4[C@@]4(CCC(=O)O4)[C@@]3(C)CC[C@H]12 (stereo not given in full),-8.9%
8,CCCC1CCC(=O)O1 (stereo not given),3.5% [at 115 µM]
9,Nc1ccn([C@@H]2O[C@H](CO)[C@@H](OP(=O)(O)O)[C@H]2O)c(=O)n1,0.238%
10,CC1CC(C)C(=O)C1=O (stereo not given),13.8% [at 115 µM]
11,CC(=O)OC[C@]12CCC(C)=C[C@H]1O[C@@H]1[C@H](O)[C@@H](OC(C)=O)[C@@]2(C)[C@]12CO2,-90.7%
12,CC(=O)CCC1=C(C)CCCC1(C)C,0.48% [at 115 µM]
13,OC(c1cc(C(F)(F)F)nc2c(C(F)(F)F)cccc12)C1CCCCN1 (stereo not given),-4.68%
14,C[C@@H]1[C@H](C)CC[C@]2(C(=O)O)CC[C@]3(C)C(=CC[C@@H]4[C@@]5(C)C[C@@H](O)[C@H](O)[C@@](C)(CO)[C@H]5CC[C@]43C)[C@@H]12,20.8%
15,C[C@H]1[C@H](C)CC[C@]2(C)CC[C@]3(C)C(=CC(=O)C4[C@@]5(C)CC[C@H](O)C(C)(C)C5CC[C@]43C)[C@H]12 (stereo not given in full),0.497%
16,O=C(/C=C/c1ccc(O)cc1)OC[C@H]1O[C@@H](Oc2c(-c3ccc(O)cc3)oc3cc(O)cc(O)c3c2=O)[C@H](O)[C@@H](O)[C@@H]1O,-14.9% [at 24.7 µM]
17,O=C1CCCCCCCCCCCCCCO1,0.0649% [at 115 µM]
18,CC(=O)c1c(O)cc(O)cc1O,2.94%
19,O=C(/C=C/c1ccccc1)OC/C=C/c1ccccc1,0.662% [at 115 µM]
20,CC(C)c1noc(N2CCC(COc3ccc(-c4ccc(S(C)(=O)=O)cc4)nc3)CC2)n1,-19.6%

row,SMILES,"activity change, negative = inhibition"
1,CCN1CCN(C(=O)N[C@H](C(=O)N[C@@H]2C(=O)N3C(C(=O)O)=C(CSc4nnnn4C)CS[C@@H]23)c2ccc(O)cc2)C(=O)C1=O,-8.41% [at 19.1 µM]
2,CC(=O)OCC1=C(C(=O)O)N2C(=O)[C@@H](NC(=O)Cc3ccccc3)[C@H]2SC1,7.75%
3,CC1OC(OC2C(CO)OC(OCC3OC(OC(=O)[C@@]45CCC(C)(C)C[C@@H]4C4=CC[C@@H]6[C@@]7(C)CCC(OC8OCC(O)C(O)C8OC8OC(C)C(O)C(O)C8O)[C@@](C)(CO)C7CC[C@@]6(C)[C@]4(C)CC5)C(O)C(O)C3O)C(O)C2O)C(O)C(O)C1O (stereo not given in full),-8.11%
4,Cc1cc(OCCCc2c(C(=O)O)n(Cc3cccnc3)c3c(-c4c(COc5ccc(N6CCN([S+](C)(=O)[O-])CC6)cc5)nn(C)c4C)cccc23)cc(C)c1Cl,-20%
5,O=c1cc(-c2ccc(O)c(O)c2)oc2ccccc12,-5.58%
6,CC/C=C\CCOC(=O)C(C)C,1.53%
7,CC(=O)O[C@H]1C(=O)[C@@]2(C)C([C@H](OC(=O)c3ccccc3)[C@]3(O)C[C@H](OC(=O)[C@H](O)[C@@H](NC(=O)c4ccccc4)c4ccccc4)C(C)=C1C3(C)C)[C@]1(OC(C)=O)CO[C@@H]1C[C@H]2O (stereo not given in full),-19.4%
8,CC1CCC(C(C)(C)S)C(=O)C1 (stereo not given),-21.4% [at 115 µM]
9,O=C1CCC[C@H]2[C@@H]3CCCN4CCC[C@H](CN12)[C@H]34,7.36%
10,C/C=C(/C)C(=O)OC1Cc2c(ccc3ccc(=O)oc23)OC1(C)C (stereo not given),-11.6%
11,COc1ccc(C(=O)OC2CC3CCC(C2)[N+]3(C)[O-])cc1OC (stereo not given),13.1%
12,CCCCCCCCCCOC(C)=O,-11.9% [at 115 µM]
13,OC[C@H]1O[C@@H](O[C@H]2[C@@H](O)[C@@](O)(CO)O[C@@H]2CO)[C@H](O)[C@@H](O)[C@@H]1O,-4.26%
14,CCCCCCCCC(=O)OCC,4.24% [at 115 µM]
15,COC(=O)C1(Cc2ccc(O)cc2)OC(=O)C(O)=C1c1ccc(O)cc1 (stereo not given),3.13%
16,C[C@H]1O[C@@H](O[C@H]2CC[C@@]3(C)C(CC[C@]4(C)C3C=C[C@]35OC[C@@]6(CCC(C)(C)C[C@H]63)[C@@H](O)C[C@]54C)[C@]2(C)CO)[C@H](O)[C@@H](O[C@@H]2O[C@H](CO)[C@@H](O)[C@H](O)[C@H]2O)[C@H]1O (stereo not given in full),-0.411%
17,COc1ccc([C@@H]2[C@@H](O)[C@H](O)[C@@H](C)N2C)cc1OC,5.52%
18,COc1cc(C(=O)O[C@H]2C/C(C)=C/CC/C(C)=C/[C@@H](O)C2C(C)C)ccc1O (stereo not given in full),-3.23%
19,COc1c2ccc(OCC/C(C)=C/C(=O)C=C(C)C)cc2nc2occc12,-9.49%
20,O=Cc1ccc(O)cc1O,2.48%

# Assay: qHTS for Inhibitors of the Functional Ribonucleoprotein Complex (vRNP) of Lassa (LASV) Arenavirus: Viability assay - alamar blue signal for LASV Primary Screen (AID 1347083); note: nearly all actives have a fitted effect of over 80% in size; note: potency is the fitted concentration of half-maximal effect
# Details: cell viability, alamar blue fluorescence (LASV minigenome counter-screen); series mostly up to 57.5 µM; activity change, negative = reduced viability: at the top concentration
SMILES,"activity change, negative = reduced viability",Potency
C=C1C(O)C[C@H]2C(=C)CCC3[C@H](OC(=O)[C@]3(O)CO)[C@@H]12 (stereo not given in full),-0.703%,–
CC(=O)NCC(=O)N1[C@H]2CC[C@H]1c1cc(Nc3ncc(C(F)(F)F)c(NC4CCC4)n3)ccc12,–,3.43 µM (active)
C=C1[C@H]2CC[C@@H]3[C@H]2C(C)(C)CCC[C@]13C,20.6% [at 115 µM],–
CC(C)CCOC(=O)c1ccccc1,1.63% [at 115 µM],–
O=C(O)[C@H](O)[C@@H](O)C(=O)O,-23.2%,–
Cc1nc(C(N)=O)nc2ccccc12,5.71%,–
C[C@]12CCC(=O)C=C1[C@@H]1CC1[C@H]1[C@H]3[C@@H]4C[C@H]4[C@@]4(CCC(=O)O4)[C@@]3(C)CC[C@H]12 (stereo not given in full),-2.21%,–
CCCC1CCC(=O)O1 (stereo not given),6.95% [at 115 µM],–
Nc1ccn([C@@H]2O[C@H](CO)[C@@H](OP(=O)(O)O)[C@H]2O)c(=O)n1,4.16%,–
CC1CC(C)C(=O)C1=O (stereo not given),17.5% [at 115 µM],–
CC(=O)OC[C@]12CCC(C)=C[C@H]1O[C@@H]1[C@H](O)[C@@H](OC(C)=O)[C@@]2(C)[C@]12CO2,-144%,–
CC(=O)CCC1=C(C)CCCC1(C)C,10.9% [at 115 µM],–
OC(c1cc(C(F)(F)F)nc2c(C(F)(F)F)cccc12)C1CCCCN1 (stereo not given),-17.6%,–
C[C@@H]1[C@H](C)CC[C@]2(C(=O)O)CC[C@]3(C)C(=CC[C@@H]4[C@@]5(C)C[C@@H](O)[C@H](O)[C@@](C)(CO)[C@H]5CC[C@]43C)[C@@H]12,13.6%,–
C[C@H]1[C@H](C)CC[C@]2(C)CC[C@]3(C)C(=CC(=O)C4[C@@]5(C)CC[C@H](O)C(C)(C)C5CC[C@]43C)[C@H]12 (stereo not given in full),-0.494%,–
O=C(/C=C/c1ccc(O)cc1)OC[C@H]1O[C@@H](Oc2c(-c3ccc(O)cc3)oc3cc(O)cc(O)c3c2=O)[C@H](O)[C@@H](O)[C@@H]1O,-17.5% [at 24.7 µM],–
O=C1CCCCCCCCCCCCCCO1,11.4% [at 115 µM],–
CC(=O)c1c(O)cc(O)cc1O,23.8%,–
O=C(/C=C/c1ccccc1)OC/C=C/c1ccccc1,20.3% [at 115 µM],–
CC(C)c1noc(N2CCC(COc3ccc(-c4ccc(S(C)(=O)=O)cc4)nc3)CC2)n1,4.04%,–

SMILES,"activity change, negative = reduced viability",Potency
CCN1CCN(C(=O)N[C@H](C(=O)N[C@@H]2C(=O)N3C(C(=O)O)=C(CSc4nnnn4C)CS[C@@H]23)c2ccc(O)cc2)C(=O)C1=O,-4.9% [at 19.1 µM],–
CC(=O)OCC1=C(C(=O)O)N2C(=O)[C@@H](NC(=O)Cc3ccccc3)[C@H]2SC1,18%,–
CC1OC(OC2C(CO)OC(OCC3OC(OC(=O)[C@@]45CCC(C)(C)C[C@@H]4C4=CC[C@@H]6[C@@]7(C)CCC(OC8OCC(O)C(O)C8OC8OC(C)C(O)C(O)C8O)[C@@](C)(CO)C7CC[C@@]6(C)[C@]4(C)CC5)C(O)C(O)C3O)C(O)C2O)C(O)C(O)C1O (stereo not given in full),-4.95%,–
Cc1cc(OCCCc2c(C(=O)O)n(Cc3cccnc3)c3c(-c4c(COc5ccc(N6CCN([S+](C)(=O)[O-])CC6)cc5)nn(C)c4C)cccc23)cc(C)c1Cl,-21%,–
O=c1cc(-c2ccc(O)c(O)c2)oc2ccccc12,-9.23%,–
CC/C=C\CCOC(=O)C(C)C,0.121%,–
CC(=O)O[C@H]1C(=O)[C@@]2(C)C([C@H](OC(=O)c3ccccc3)[C@]3(O)C[C@H](OC(=O)[C@H](O)[C@@H](NC(=O)c4ccccc4)c4ccccc4)C(C)=C1C3(C)C)[C@]1(OC(C)=O)CO[C@@H]1C[C@H]2O (stereo not given in full),-83.6%,–
CC1CCC(C(C)(C)S)C(=O)C1 (stereo not given),17.9% [at 115 µM],–
O=C1CCC[C@H]2[C@@H]3CCCN4CCC[C@H](CN12)[C@H]34,10.1%,–
C/C=C(/C)C(=O)OC1Cc2c(ccc3ccc(=O)oc23)OC1(C)C (stereo not given),6.28%,–
COc1ccc(C(=O)OC2CC3CCC(C2)[N+]3(C)[O-])cc1OC (stereo not given),1.37%,–
CCCCCCCCCCOC(C)=O,2.44% [at 115 µM],–
OC[C@H]1O[C@@H](O[C@H]2[C@@H](O)[C@@](O)(CO)O[C@@H]2CO)[C@H](O)[C@@H](O)[C@@H]1O,6.17%,–
CCCCCCCCC(=O)OCC,1.35% [at 115 µM],–
COC(=O)C1(Cc2ccc(O)cc2)OC(=O)C(O)=C1c1ccc(O)cc1 (stereo not given),1.21%,–
C[C@H]1O[C@@H](O[C@H]2CC[C@@]3(C)C(CC[C@]4(C)C3C=C[C@]35OC[C@@]6(CCC(C)(C)C[C@H]63)[C@@H](O)C[C@]54C)[C@]2(C)CO)[C@H](O)[C@@H](O[C@@H]2O[C@H](CO)[C@@H](O)[C@H](O)[C@H]2O)[C@H]1O (stereo not given in full),6.84%,–
COc1ccc([C@@H]2[C@@H](O)[C@H](O)[C@@H](C)N2C)cc1OC,2.73%,–
COc1cc(C(=O)O[C@H]2C/C(C)=C/CC/C(C)=C/[C@@H](O)C2C(C)C)ccc1O (stereo not given in full),7.12%,–
COc1c2ccc(OCC/C(C)=C/C(=O)C=C(C)C)cc2nc2occc12,20.8%,–
O=Cc1ccc(O)cc1O,2.53%,–
